# Assay results published in PubChem BioAssay AID1159580 (chemical genetic matrix, 2015).
# “And” between values parts separate entries of the source, which are not always exact repeats. Equal entries are not always repeated. The whole screen tested about 5,500 compounds, of which about 2,000 (36%) were called active. Another 18% or so got no clear call; they are omitted. The list shows a part of the results. Unmarked numbers belong to inactive results. Cut-off read from the data, not from the text of the source: active = normalized growth mostly below about 0.91 (no sharp cut-off); inconclusive = no clear call, values can overlap the other calls; inactive = mostly above about 0.92.
# Experiment: chemical genetic growth profiling, strain panel (AID 1159580);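 note: tested at 20 µM; growth read once vehicle control cultures reached saturation at 30 °C; 1 = growth at the plate median or of vehicle wells; lower values mean less growth of the strain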
# Settings: growth OD
compound,measurement,setting,value
O=c1c(O)c(-c2ccc(O)c(O)c2)oc2cc(O)cc(O)c12,normalized growth,"S. cerevisiae deletion strains, locus YKL009W, strain mrt4, stronger effect = lower value",1.01
same,normalized growth,"S. cerevisiae deletion strains, locus YKL068W, stronger effect = lower value",1.03
same,normalized growth,"S. cerevisiae deletion strains, locus YKL085W, strain MDH1 (second series), stronger effect = lower value",1.06
same,normalized growth,"S. cerevisiae deletion strains, locus YKL085W, strain MDH1, stronger effect = lower value",1.06
same,normalized growth,"S. cerevisiae deletion strains, locus YKL160W, strain elf1, stronger effect = lower value",0.87 (active)
same,normalized growth,"S. cerevisiae deletion strains, locus YKL190W, strain CNB1, stronger effect = lower value",0.97
same,normalized growth,"S. cerevisiae deletion strains, locus YKR001C, strain vps1, stronger effect = lower value",0.94
same,normalized growth,"S. cerevisiae deletion strains, locus YKR026C, strain gcn3, stronger effect = lower value",1
same,normalized growth,"S. cerevisiae deletion strains, locus YKR091W, strain srl3, stronger effect = lower value",0.979
same,normalized growth,"S. cerevisiae deletion strains, locus YLL001W, strain dnm1, stronger effect = lower value",0.941
same,normalized growth,"S. cerevisiae deletion strains, locus YLL026W, stronger effect = lower value",0.982
same,normalized growth,"S. cerevisiae deletion strains, locus YLL041C, strain sdh2, stronger effect = lower value",0.979
same,normalized growth,"S. cerevisiae deletion strains, locus YLR027C, strain aat2, stronger effect = lower value",0.893 (active)
same,normalized growth,"S. cerevisiae deletion strains, locus YLR039C, strain RIC1, stronger effect = lower value",0.872
same,normalized growth,"S. cerevisiae deletion strains, locus YLR058C, strain SHM2, stronger effect = lower value",0.937
same,normalized growth,"S. cerevisiae deletion strains, locus YLR102C, strain apc9, stronger effect = lower value",1.04
same,normalized growth,"S. cerevisiae deletion strains, locus YLR113W, strain HOG1, stronger effect = lower value",0.98
same,normalized growth,"S. cerevisiae deletion strains, locus YLR221C, strain rsa3, stronger effect = lower value",0.906 (active)
same,normalized growth,"S. cerevisiae deletion strains, locus YLR258W, strain gsy2, stronger effect = lower value",0.878 (active)
same,normalized growth,"S. cerevisiae deletion strains, locus YLR262C, strain YPT6 (second series), stronger effect = lower value",0.779 (active)
same,normalized growth,"S. cerevisiae deletion strains, locus YLR262C, strain YPT6, stronger effect = lower value",0.982
same,normalized growth,"S. cerevisiae deletion strains, locus YLR268W, strain sec22, stronger effect = lower value",0.924
same,normalized growth,"S. cerevisiae deletion strains, locus YLR320W, strain mms22, stronger effect = lower value",0.869 (active)
same,normalized growth,"S. cerevisiae deletion strains, locus YLR330W, strain CHS5, stronger effect = lower value",0.991
same,normalized growth,"S. cerevisiae deletion strains, locus YLR342W, strain FKS1 (second series), stronger effect = lower value",0.719 (active)
same,normalized growth,"S. cerevisiae deletion strains, locus YLR342W, strain FKS1, stronger effect = lower value",0.8 (active)
same,normalized growth,"S. cerevisiae deletion strains, locus YLR357W, strain rsc2, stronger effect = lower value",0.713 (active)
same,normalized growth,"S. cerevisiae deletion strains, locus YLR370C, strain arc18, stronger effect = lower value",0.859 (active)
same,normalized growth,"S. cerevisiae deletion strains, locus YLR371W, strain rom2, stronger effect = lower value",0.969
same,normalized growth,"S. cerevisiae deletion strains, locus YLR384C, strain iki3, stronger effect = lower value",0.951
same,normalized growth,"S. cerevisiae deletion strains, locus YLR418C, strain cdc73, stronger effect = lower value",0.775 (active)
same,normalized growth,"S. cerevisiae deletion strains, locus YML016C, strain PPZ1, stronger effect = lower value",0.961
same,normalized growth,"S. cerevisiae deletion strains, locus YML032C, strain rad52, stronger effect = lower value",1.04
same,normalized growth,"S. cerevisiae deletion strains, locus YML120C, strain ndi1, stronger effect = lower value",0.98
same,normalized growth,"S. cerevisiae deletion strains, locus YML124C, strain tub3, stronger effect = lower value",1.03
same,normalized growth,"S. cerevisiae deletion strains, locus YMR058W, strain fet3, stronger effect = lower value",0.882 (active)
same,normalized growth,"S. cerevisiae deletion strains, locus YMR078C, strain ctf18, stronger effect = lower value",1.03
same,normalized growth,"S. cerevisiae deletion strains, locus YMR125W, strain sto1, stronger effect = lower value",1.02
same,normalized growth,"S. cerevisiae deletion strains, locus YMR129W, stronger effect = lower value",0.955
same,normalized growth,"S. cerevisiae deletion strains, locus YMR205C, strain PFK2, stronger effect = lower value",0.929
same,normalized growth,"S. cerevisiae deletion strains, locus YMR223W, strain ubp8, stronger effect = lower value",0.928
same,normalized growth,"S. cerevisiae deletion strains, locus YMR231W, strain pep5, stronger effect = lower value",0.953
same,normalized growth,"S. cerevisiae deletion strains, locus YMR263W, strain SAP30, stronger effect = lower value",0.906
same,normalized growth,"S. cerevisiae deletion strains, locus YMR307W, strain GAS1, stronger effect = lower value",0.683 and 1
same,normalized growth,"S. cerevisiae deletion strains, locus YNL067W, strain RPL9B, stronger effect = lower value",0.913
same,normalized growth,"S. cerevisiae deletion strains, locus YNL071W, strain lat1, stronger effect = lower value",0.848 (active)
same,normalized growth,"S. cerevisiae deletion strains, locus YNL128W, strain TEP1, stronger effect = lower value",0.964 and 0.995
same,normalized growth,"S. cerevisiae deletion strains, locus YNL153C, strain GIM3, stronger effect = lower value",0.875 and 0.922
same,normalized growth,"S. cerevisiae deletion strains, locus YNL175C, strain NOP13, stronger effect = lower value",1.01
same,normalized growth,"S. cerevisiae deletion strains, locus YNL183C, strain NPR1, stronger effect = lower value",0.928
same,normalized growth,"S. cerevisiae deletion strains, locus YNL197C, strain WHI3, stronger effect = lower value",1.01
same,normalized growth,"S. cerevisiae deletion strains, locus YNL209W, strain ssb2, stronger effect = lower value",0.636 (active)
same,normalized growth,"S. cerevisiae deletion strains, locus YNL224C, strain SQS1, stronger effect = lower value",1.02
same,normalized growth,"S. cerevisiae deletion strains, locus YNL233W, strain BNI4, stronger effect = lower value",0.859 (active)
same,normalized growth,"S. cerevisiae deletion strains, locus YNL248C, strain rpa49, stronger effect = lower value",0.948
same,normalized growth,"S. cerevisiae deletion strains, locus YNL250W, strain rad50, stronger effect = lower value",1.02
same,normalized growth,"S. cerevisiae deletion strains, locus YNL271C, strain bni1, stronger effect = lower value",1.02
same,normalized growth,"S. cerevisiae deletion strains, locus YNL298W, strain CLA4, stronger effect = lower value",1.01
same,normalized growth,"S. cerevisiae deletion strains, locus YNL307C, strain MCK1, stronger effect = lower value",0.948
same,normalized growth,"S. cerevisiae deletion strains, locus YNL322C, strain KRE1 (second series), stronger effect = lower value",0.941
same,normalized growth,"S. cerevisiae deletion strains, locus YNL322C, strain KRE1, stronger effect = lower value",0.929
same,normalized growth,"S. cerevisiae deletion strains, locus YNR049C, strain mso1, stronger effect = lower value",0.967
same,normalized growth,"S. cerevisiae deletion strains, locus YNR052C, strain pop2, stronger effect = lower value",1
same,normalized growth,"S. cerevisiae deletion strains, locus YOL006C, strain TOP1, stronger effect = lower value",0.616
same,normalized growth,"S. cerevisiae deletion strains, locus YOL012C, strain htz1",0.39
same,normalized growth,"S. cerevisiae deletion strains, locus YOL147C, strain pex11, stronger effect = lower value",1.03
same,normalized growth,"S. cerevisiae deletion strains, locus YOR001W, strain rrp6, stronger effect = lower value",0.925
same,normalized growth,"S. cerevisiae deletion strains, locus YOR061W, strain CKA2, stronger effect = lower value",0.939
same,normalized growth,"S. cerevisiae deletion strains, locus YOR069W, strain VPS5, stronger effect = lower value",0.974
same,normalized growth,"S. cerevisiae deletion strains, locus YOR070C, strain gyp1, stronger effect = lower value",0.885 (active)
same,normalized growth,"S. cerevisiae deletion strains, locus YOR080W, strain dia2, stronger effect = lower value",0.925
same,normalized growth,"S. cerevisiae deletion strains, locus YOR083W, strain WHI5 (second series), stronger effect = lower value",0.994
same,normalized growth,"S. cerevisiae deletion strains, locus YOR083W, strain WHI5, stronger effect = lower value",0.808 (active)
same,normalized growth,"S. cerevisiae deletion strains, locus YOR106W, strain vam3, stronger effect = lower value",0.653 (active)
same,normalized growth,"S. cerevisiae deletion strains, locus YOR136W, strain idh2, stronger effect = lower value",1.01
same,normalized growth,"S. cerevisiae deletion strains, locus YOR144C, strain elg1, stronger effect = lower value",1.03
same,normalized growth,"S. cerevisiae deletion strains, locus YOR184W, strain ser1, stronger effect = lower value",0.92
same,normalized growth,"S. cerevisiae deletion strains, locus YOR231W, strain MKK1, stronger effect = lower value",0.991
same,normalized growth,"S. cerevisiae deletion strains, locus YOR265W, strain rbl2, stronger effect = lower value",0.963
same,normalized growth,"S. cerevisiae deletion strains, locus YOR270C, strain vph1, stronger effect = lower value",0.749 (active)
same,normalized growth,"S. cerevisiae deletion strains, locus YOR290C, strain snf2, stronger effect = lower value",0.888
same,normalized growth,"S. cerevisiae deletion strains, locus YOR316C, strain cot1, stronger effect = lower value",1.04
same,normalized growth,"S. cerevisiae deletion strains, locus YPL051W, strain arl3, stronger effect = lower value",0.814 (active)
same,normalized growth,"S. cerevisiae deletion strains, locus YPL055C, strain LGE1, stronger effect = lower value",0.86 and 1
same,normalized growth,"S. cerevisiae deletion strains, locus YPL078C, strain atp4, stronger effect = lower value",0.927
same,normalized growth,"S. cerevisiae deletion strains, locus YPL106C, strain sse1, stronger effect = lower value",0.783 (active)
same,normalized growth,"S. cerevisiae deletion strains, locus YPL240C, strain hsp82, stronger effect = lower value",0.936
same,normalized growth,"S. cerevisiae deletion strains, locus YPL241C, strain CIN2, stronger effect = lower value",0.987
same,normalized growth,"S. cerevisiae deletion strains, locus YPL256C, strain CLN2, stronger effect = lower value",0.982
same,normalized growth,"S. cerevisiae deletion strains, locus YPR119W, strain clb2, stronger effect = lower value",1.05
same,normalized growth,"S. cerevisiae deletion strains, locus YPR141C, strain kar3, stronger effect = lower value",1.01
same,normalized growth,"S. cerevisiae deletion strains, locus YPR163C, strain tif3, stronger effect = lower value",1.03
same,normalized growth,"S. cerevisiae deletion strains, locus YPR167C, strain met16, stronger effect = lower value",1.02
same,normalized growth,"S. cerevisiae deletion strains, strain wtn01, stronger effect = lower value",0.931
same,normalized growth,"S. cerevisiae strains, strain wild type, stronger effect = lower value",0.912
